# Bioassay records as filed in PubChem BioAssay.
# HCV inh = qHTS Assay for Inhibitors of Hepatitis C Virus (HCV) | Huh7.5.1 HCVcc-Cre infection, luciferase reporter, 44 h | Potency, µM (titrated, usually from 41.8 µM), hits mostly inhibitors | hit rate 3.4% among 340,000 | AID 651820, 2012; active = well fitted inhibition curve with a large enough effect; inconclusive = small, poorly fitted or top-dose-only effect, or another doubt; inactive = no such curve, though single readings can be large or run the other way
#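 Compounds are dispensed onto cells plated 4 h earlier at 1,000 per well, with HCVcc-Cre virus (about 0.5 moi) added next. Following 44 h of culture, luminescent signal is measured for 15 sec after 15 min with substrate at room temperature.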
# Marburg entry inh = qHTS for inhibitors of binding or entry into cells for Marburg Virus | Potency, µM (doses to about 37.8 µM), actives largely listed as inhibitors | Marburg virus pseudotyped entry inhibition, cell reporter | hit rate 1.8% among 300,000; calls by dose curve; tested in HEK293 cells
# Shiga inhibitor = A qHTS for Small Molecule Inhibitors of Shiga Toxin; Vero cells, Shiga toxin protein synthesis inhibition reporter; inhibition, % at 38.7 µM; hit rate 9.2% among 290,000; AID 2315, 2010; in the data active = inhibition mostly above about 28%, no sharp cut-off; inactive = mostly below about 43%
# FMDV antiviral = High Throughput Screening for Foot and Mouth Disease Virus Antivirals; Potency, µM (series often up to 57.9 µM), hits mostly inhibitors; hit rate 1.2% among 410,000; AID 1159524, 2015; FMDV antiviral cell-based qHTS; calls by dose curve; tested in HEK293T cells; also: read-out not given here; nearly all actives have a fitted effect of over 45% in size
# CHX counter = Cycloheximide Counterscreen for Small Molecule Inhibitors of Shiga Toxin; cell reporter, cycloheximide protein synthesis inhibition counterscreen; max response, %; hit rate 12% among 300,000; AID 2314, 2010; in the data active = max response mostly above about 13%, no sharp cut-off; inactive = mostly below about 14%; also: read at 38.3 µM for the half of the compounds with a filed dose
# Lassa entry inh = qHTS for Inhibitors of binding or entry into cells for Lassa Virus; Lassa virus pseudotype entry inhibition, cell reporter; Potency, µM (top dose mostly 37.9 µM), hits mostly inhibitors; hit rate 1.2% among 300,000; AID 540256, 2011; calls by dose curve; tested in HEK293 cells; also: nearly all actives have a fitted effect of over 50% in size
# Numbers stand for hits; i = inactive; ? = inconclusive; nt = no result given. Rows were chosen to be rich in hits. Some 13% of all compounds tested hit in one or more screens of this group.
SMILES,HCV inh,Marburg entry inh,Shiga inhibitor,FMDV antiviral,CHX counter,Lassa entry inh
Cc1ccc(NC(=O)c2cnccn2)cc1C,i,nt,nt,i,34,nt
O=C(Nc1nc(-c2ccc(Cl)cc2Cl)cs1)C1CCCO1 (configuration not stated),?,?,i,i,i,?
CN=C(c1ccco1)n1c(=S)nc(-c2ccco2)n(C)c1=S,11µM,i,i,i,i,i
CC(=O)c1ccc(NC(=O)c2ccc3nc(C)sc3c2)cc1,i,nt,nt,i,86.7,nt
CCn1c(C)nc2cc(C(=O)NNC(=S)NC(=O)c3ccccc3)ccc21,?,i,i,i,i,i
CCc1ccc(NC(=O)c2ccc3c(c2)C(=O)N(CCOC)C3Nc2ccc(CC)cc2)cc1 (configuration not stated),i,i,67,i,23,i
CC1CC(=O)c2c(cc3c(-c4c(O)cc(O)c5c(O)c6c(cc45)OC(C)CC6=O)c(O)cc(O)c3c2O)O1 (configuration not stated),4.47µM,nt,i,35.5µM,i,nt
CCN1CCN(CCCNC(=O)c2ccc3c(c2)N(Cc2ccccc2)CCS3)CC1,10µM,nt,i,i,i,nt
CC(C)CCNC(=O)C(=O)Nc1c2c(nn1-c1ccccc1)CS(=O)(=O)C2,nt,nt,nt,i,nt,?
COC(=O)[C@]12CCCCC=C1N(Cc1ccccc1)C(=O)[C@H](CC(=O)N1CCOCC1)C2,nt,nt,nt,i,nt,nt
Cc1ccc(CSc2ncc(Cl)c(C(=O)Nc3sc4c(c3C(N)=O)CCCC4)n2)cc1,nt,?,nt,i,nt,i
Cc1ccccc1C(=O)NC1CCN(Cc2nnnn2CCc2ccccc2)CC1,i,i,i,i,i,i
CCN(C#N)c1nc(N(C)C)nc(N(C)C)n1,10µM,i,i,i,i,i
Cc1ccc(-c2nnc(SCC(=O)Nc3ccccc3F)o2)cc1,i,nt,i,i,16,nt
NC(=O)C(=O)NN=C1C2CC3CC(C2)CC1C3,i,?,i,i,8.0,i
COCCn1c(=O)[nH]c2cc(C(=O)N3CCN(Cc4ccc5c(c4)OCO5)CC3)ccc2c1=O,i,i,nt,i,nt,i
O=C(CSc1nc2ccccc2c(=O)n1-c1ccc(F)cc1F)Nc1ccc2c(c1)CCC2,?,?,80,i,59,?
Cc1ccc(C2(COC(=O)C(C)C)CO2)c(OC(=O)C(C)C)c1 (configuration not stated),i,nt,i,i,10.3,nt
COc1ccc(Cl)cc1NC(=O)CNc1ccccc1CN(C)C1CCCCC1,i,2.5µM,i,?,i,?
O=C(NC1CC1)c1cccc(Oc2ccccc2)c1,i,i,i,i,i,i
O=C(NCC1CCCO1)c1cccc(F)c1 (configuration not stated),i,i,i,i,i,i
CSc1ccccc1OCc1cc(C(=O)NCc2cnc(C)cn2)no1,i,i,i,i,i,i
Cc1ccc(C)c(S(=O)(=O)N2CCCCC2CCNC(=O)C(=O)NC2CCCC2)c1 (configuration not stated),?,?,nt,?,nt,i
Cc1ccc(NC(CC(=O)c2ccccc2)C(=O)O)cc1Cl (configuration not stated),i,nt,71.3,i,40.7,nt
O=C(/C=C/c1ccccc1Cl)NCCc1ccccc1,i,?,76.6,i,49.9,i
SMILES,HCV inh,Marburg entry inh,Shiga inhibitor,FMDV antiviral,CHX counter,Lassa entry inh
c1ccc(Nc2nc(CSc3ncn[nH]3)cs2)cc1,i,i,68.1,i,43.5,i
CCOc1ccccc1NC(=O)N1CCCC1C(=O)NCc1cccs1 (configuration not stated),i,i,i,i,i,i
Cc1ccc(SCCC(=O)N/N=C/c2ccncc2)cc1,i,i,i,i,i,?
Cc1ccccc1NC(=O)c1sc2nc3c(c(-c4ccco4)c2c1N)CCCC3,?,i,i,i,i,i
COc1ccc(NC(=O)c2cccc3ccccc23)cc1OC,nt,nt,nt,i,nt,nt
O=C(Nc1nc2ccccc2[nH]1)c1ccc([N+](=O)[O-])cc1,i,i,92,i,28,i
O=C(Nc1ccc(Br)cc1)NC1CCCCCCC1,?,i,137,i,44,?
Cc1ccccc1C(=O)c1c[nH]c(C(=O)NCCc2ccccn2)c1,i,i,i,i,i,i
COc1ccc(CNC(=O)c2cc3c(C)nc4ccccc4c3o2)c(OC)c1,3.16µM,nt,i,?,i,nt
CC1=NN(c2nc(-c3ccc(C)cc3)cs2)C(=O)C1N=Nc1ccc2ccccc2c1 (configuration not stated),i,i,i,i,18,i
CC/C(=N\Nc1nncc2ccccc12)c1ccc(F)cc1,i,?,71,i,47,?
Cc1c(-c2ccccc2)n(-c2ccccc2O)c2nc3c(c(=O)n(C)c(=O)n3C)n12,nt,?,nt,25.1µM,nt,?
